Assay outcomes: PubChem, National Center for Advancing Translational Sciences (NCATS)
Only some compounds are listed: those with a hit (about 9.4% of all), similar ones and a draw of the others.
SMN2 splice up: increases expression of the SMN2 splice variant. 210,000 tested, 2.8% active. Potency, µM (top dose mostly 46.1 µM), inactives show top-dose activity change, positive = activation, hits mostly activators. HEK293 SMN2-luciferase splicing reporter, luminescence, 30-36 h; also: % of control where 0% means no effect; nearly all actives have a fitted effect of over 55% in size
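HEK293 cells carry an SMN2 […]–luciferase reporter in which exon 7 inclusion puts luciferase in frame. Cells were plated 10-12 h before compound addition, then incubated 30-36 h at 37C. ONE-Glo luminescence was read; sodium butyrate at 4.5 mM final served as control.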
NPC1 prom act: activates the NPC1 promoter | Huh7 NPC1 promoter luciferase reporter, 24 h | Potency, µM (doses to about 9.22 µM), for the others: top-dose activation, hits mostly activators | 320,000 tested, 2.4% active; also: % of control where 0% means no effect; nearly all actives have a fitted effect of over 60% in size
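Cells: Huh7 expressing luciferase under the NPC1 promoter, 1500/well. Seeded 2 h, compound added, incubated 24 h at 37 °C. Luciferase reagent, 10 min ambient, then luminescence.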
Rab9 prom act: activators of Rab9 promoter | Potency, µM (highest dose often 9.22 µM), inactives show at the top dose activation, negative = inhibition, most hits filed as activators | Huh7 Rab9 promoter-luciferase reporter, luminescence, 24 h | 320,000 tested, 2.8% active; also: % of control where 0% means no effect; nearly all actives have a fitted effect of over 60% in size
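Promoter activation is measured as luciferase luminescence in Huh7 cells stably transfected with a Rab9 promoter–luciferase construct, following 24 h compound exposure at 37 °C and 10 min reagent incubation at ambient temperature.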
ELG1 repair inh: blocks ELG1-dependent DNA repair in HEK293T cells | 330,000 tested, 2.3% active | AID 504467 | HEK293T ELG1-luciferase reporter, luminescence, 16 h; DNA damage induced by 5-fluorouridine | Potency, µM (series often up to 46.1 µM), inactives show top-dose activity change, negative = inhibition, actives largely listed as inhibitors; also: % is scaled to controls: 0 for no effect and ±100 for the full control effect; nearly all actives have a fitted effect of over 55% in size
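Quantitative HTS, concentration-response format. 2,000 cells/well co-treated with 5-fluorouridine and compound, 16 hr in 5% CO2 at 37 °C; ONE-Glo luminescence read after 30 min.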
FLuc modulator: counter-screen for miR-21 project: firefly luciferase inhibitors or activators; P08659; purified FLuc, Km substrates, luminescence inhibition; Potency, µM (highest dose often 57.5 µM), without a hit: top-dose activity change, negative = inhibition, hits mostly inhibitors; 360,000 tested, 6.9% active; AID 588342;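 also: plate controls were vehicle for no effect and reference inhibitor for full effect; nearly all actives have a fitted effect of over 55% in size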
Target sequence (P08659 whole entry, looked up): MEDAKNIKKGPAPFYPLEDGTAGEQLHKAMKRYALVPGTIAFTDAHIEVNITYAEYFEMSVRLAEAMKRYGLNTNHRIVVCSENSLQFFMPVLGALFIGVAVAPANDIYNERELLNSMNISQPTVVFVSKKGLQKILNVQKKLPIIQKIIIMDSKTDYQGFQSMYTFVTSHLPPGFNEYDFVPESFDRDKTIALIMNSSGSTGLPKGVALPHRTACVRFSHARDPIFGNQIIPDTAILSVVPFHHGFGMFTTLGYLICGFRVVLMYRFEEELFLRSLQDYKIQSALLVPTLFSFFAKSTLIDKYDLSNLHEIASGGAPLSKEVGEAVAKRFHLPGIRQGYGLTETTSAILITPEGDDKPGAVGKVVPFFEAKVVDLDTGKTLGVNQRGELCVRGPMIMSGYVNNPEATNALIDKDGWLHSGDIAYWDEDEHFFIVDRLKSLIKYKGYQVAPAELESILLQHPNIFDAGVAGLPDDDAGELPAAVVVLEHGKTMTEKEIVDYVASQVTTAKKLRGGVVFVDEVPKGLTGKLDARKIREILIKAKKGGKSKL
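Purified P. pyralis luciferase (10nM final) with 10uM D-luciferin and 10uM ATP (Km levels) in 50mM Tris acetate pH 7.5, 10mM Mg acetate, 0.01% Tween-20, 0.05% BSA; qHTS 6-point titration, ~60 µM downward; luminescence read.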
ELG1 genotoxic: induces genotoxicity in HEK293T cells with luciferase-tagged ELG1 | HEK293T ELG1-luciferase reporter, luminescence, 16 h | Potency, µM (titrated, usually from 46 µM), for the others: top-dose activity change, positive = activation, actives largely listed as activators | 330,000 tested, 1.3% active | AID 504466; also: % of control where 0% means no effect; nearly all actives have a fitted effect of over 60% in size
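HEK293T cells expressing luciferase-tagged ELG1 were treated with compound or DMSO for 16 hr at 37°C. Luciferase activity was then read after 30 min with ONE-Glo at room temperature; rising signal flags genetic stress.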
Starred values were filed as active, the others as inactive; u = inconclusive; x = no result given. Calls follow the shape of the dose curve; as a rule, active = well fitted curve in the direction sought with a large enough effect; inconclusive = small, poorly fitted or top-dose-only effect, or another doubt; inactive = no such curve, though single readings can be large; an effect the other way counts as inactive or inconclusive. Potency is read from the fitted curve at half-maximal effect.

SMILES	SMN2 splice up	NPC1 prom act	Rab9 prom act	ELG1 repair inh	FLuc modulator	ELG1 genotoxic
CC(=O)Nc1ccc(NC(=O)c2c(C)nc3ccccn23)cc1	-1%	3%	3%	0%	-9%	5%
COc1ccc(NC(=O)c2cc3ccccc3o/c2=N\NS(=O)(=O)c2ccc(C)cc2)cc1	x	1µM*	0.45µM*	u	-28%	u
CCOC(=O)c1ccc(NC(=O)CSc2nc3c(c(=O)n2C)SC(C)C3)cc1 (stereo not drawn)	-37%	0%	0%	21µM*	-1%	0%
COc1cccc(/C=N/Nc2nc3ccccc3n3cnnc23)c1O	-93%	-31%	-38%	8.2µM*	u	14%
Fc1cc2nccnc2cc1N1CCSCC1	7%	-8%	-3%	4%	-2%	-1%
Cc1cc(NS(=O)(=O)c2ccc(NC(=O)COc3c(C)cc(Br)cc3C)cc2)no1	15%	-3%	-2%	-6%	-1%	-25%
Cc1nc2nc(Cc3ccccc3)[nH]n2c(=O)c1Cc1ccccc1	-8%	-2%	-4%	-9%	-1%	1%
FC(F)(F)c1cnc(C(c2ccccc2)c2ncn[nH]2)c(Cl)c1 (stereo not drawn)	-7%	-1%	-3%	2%	1%	1%
COc1ccccc1NC(=O)c1ccccc1NC(=O)c1cccs1	x	-3%	0%	11%	19µM*	2%
Cc1nc2c(-c3ccccc3)c(C)nn2c(C)c1CCC(=O)NCc1ccc(F)cc1	-9%	x	x	x	-1%	x
CCn1cc2nc(SCc3ccccc3Cl)n(Cc3ccc(OC)cc3)c(=O)c2n1	x	x	x	x	-1%	x
Cn1cc(Cl)c(C(=O)N/N=C/c2ccc(OS(=O)(=O)c3ccccc3)cc2)n1	-3%	4%	0%	u	24µM*	-9%
CCSc1nc2c(cnn2-c2ccccc2)c(=O)n1N	x	2.2µM*	1.3µM*	u	13µM*	u
CCOc1ccc(NC(=O)Cn2c(=O)n(CCc3ccccc3)c(=O)c3c4c(sc32)CN(C(C)=O)CC4)cc1	2%	x	x	x	0%	x
O=S(=O)(c1cc(-c2nnc(-c3ccc(Br)cc3)o2)ccc1Br)N1CCCCCC1	-45%	-9%	-5%	21µM*	1%	-5%
Cc1cccnc1Nc1nc(-c2ccccn2)cs1	x	u	-1%	u	u	5.8µM*
O=C(CCCCn1c(=O)c2ccccc2n(CC(=O)Nc2cccc(F)c2)c1=O)NCc1ccccc1Cl	4%	x	x	x	-2%	x
O=c1c(N2CCc3ccccc3C2)csc2ccccc12	x	x	x	x	9.5µM*	x
N/C(Cc1ccc(Cl)cc1Cl)=N\OC(=O)Cc1ccccc1	8%	-1%	-3%	19%	15µM*	0%
CSc1cccc(NC(=O)N2CCc3ccc(NC(=O)c4ccccn4)cc3C2)c1	x	2.5µM*	4µM*	u	8.5µM*	-7%
CCc1nnc(NC(=O)c2cc(Cl)ccn2)s1	x	2.2µM*	2.5µM*	u	15µM*	16µM*
CCn1c(=O)c2sccc2n2c(CCCC(=O)N3CCN(c4ccc(F)cc4)CC3)nnc12	x	x	x	x	1%	x
CS(=O)(=O)c1ccc(-c2cn3cc(C(=O)O)ccc3n2)cc1	-21%	1%	-2%	-1%	2.7µM*	-7%
O=C(CSc1ncnc2sc3c(c12)CCCC3)c1ccccc1	-57%	-1%	-6%	u	-11%	5%
CCn1c(=NC(=O)c2ccc(S(=O)(=O)N(C)C)cc2)sc2cccc(OC)c21	-23%	-12%	-1%	u	-6%	-1%
O=C(O)c1cc(-c2ccccc2)c(N2CCOCC2)s1	0%	0%	-1%	1%	1%	-1%
CCCCn1c(=O)c2oc3ccccc3c2n(Cc2ccc(C)cc2)c1=O	x	x	x	x	3%	x
COc1cc(S(=O)(=O)NCCc2c(C)[nH]c3ccc(C)cc23)ccc1Br	x	x	x	x	1%	x
